{"source": "PubChem BioAssay AID463173", "about": "(ICCB-Longwood Screening Facility, Harvard Medical School, 2010)", "note": "Among all 52,000 compounds or so, about 4,300 (8.3%) were called active. The full list was thinned out, with actives kept by preference. Values without a mark were called inactive. No stated cut-off is given here; in the data, active means survival mostly below about 52% (no sharp cut-off); inactive means mostly above about 56%."}
{"test_system": "DeltatarO mutant", "assay": "S. aureus survival, RN4220 and DeltatarO strains – OD600, teichoic acid synthesis inhibitors, primary screen (AID 463173)", "settings": "S. aureus RN4220 wild type/DeltatarO growth, OD600, 18 h, stronger effect = lower value, screened at 18.75 µg/mL (by protocol)"}
{"smiles": "Cn1ccc2cc(S(=O)(=O)N3CCN(C(=O)Nc4ccc(F)cc4F)CC3)ccc21", "survival": "70%"}
{"smiles": "CCOc1cc(NC(=S)NCCCN2CCOCC2)c(OCC)cc1NC(=O)C1CC1", "survival": "94%"}
{"smiles": "Cc1cc(Nc2ccc(Br)c(C)c2)n2nc(-c3ccco3)nc2n1", "survival": "-5% (active)"}
{"smiles": "CC(C)NS(=O)(=O)c1cccs1", "survival": "65%"}
{"smiles": "COC(=O)c1c(NC(=O)CCCOc2cccc(C)c2)sc2c1CCC(C)C2", "note": "(stereo not given)", "survival": "10% (active)"}
{"smiles": "Cc1nn(C(=O)c2ccccc2F)c(C)c1S(=O)(=O)N1CCCCCC1", "survival": "83%"}
{"smiles": "COCCn1c(SCC(=O)c2ccc(OC)cc2)nc2cc(C(=O)NC3CCCC3)ccc2c1=O", "survival": "94%"}
{"smiles": "COc1cccc(-n2c(-c3ccc(Cl)cc3)cc3c2CC(C)(C)CC3=O)c1", "survival": "35% (active)"}
{"smiles": "CC(=O)N1CCCn2c1nc1ccccc12", "survival": "92%"}
{"smiles": "O=C(NCc1ccccc1)C(=O)NCC(c1ccco1)S(=O)(=O)c1cccs1", "note": "(stereo not given)", "survival": "96%"}
{"smiles": "CCOC(=O)CCCN1C(=O)CCn2nc(-c3cn(C)c4ccccc34)cc21", "survival": "69%"}
{"smiles": "Cc1ccccc1NC(=O)c1sc2nc3n(c(=O)c2c1C)N=C(c1ccccc1)CS3", "survival": "88%"}
{"smiles": "COC(=O)c1ccc(NCC(=O)c2ccccc2)cc1", "survival": "64% (active)"}
{"smiles": "O=c1c(N2CCc3ccccc3C2)csc2ccc(Br)cc12", "survival": "78%"}
{"smiles": "CNC(=O)CSc1ncnc2sc3c(c12)CCCC3", "survival": "80%"}
{"smiles": "CCOc1ccc(C(=O)CSc2nc3cc(C(=O)NC4CCCC4)ccc3c(=O)n2CC2CCCO2)cc1", "note": "(stereo not given)", "survival": "8% (active)"}
{"smiles": "Cc1ccc(CSc2nc3ccncc3n2Cc2nc(-c3ccccc3C)oc2C)cc1", "survival": "-4% (active)"}
{"smiles": "Cc1ccc(NS(=O)(=O)c2c(C(=O)N3CCCCCC3)c(C)n(C)c2C)cc1F", "survival": "83%"}
{"smiles": "CCc1cccc(C)c1NC(=O)C1CCN(S(=O)(=O)c2cc(Br)cc3c2N(C(C)=O)CC3)CC1", "survival": "59%"}
{"smiles": "CCOc1ccc(NC(=O)c2cc(S(=O)(=O)N3CCOCC3)ccc2F)cc1", "survival": "89%"}
{"smiles": "CCCN(C(=O)c1cc2c(=O)n(CC)c3ccccc3c2s1)c1ccccc1F", "survival": "64%"}
{"smiles": "COc1ccc(CCNC(=O)CSc2n[nH]c(-c3ccccc3Cl)n2)cc1OC", "survival": "101%"}
{"smiles": "COc1cc(OC)c(NC(=O)c2ccc(-n3cnc4cccnc43)cc2)cc1Cl", "survival": "52% (active)"}
{"smiles": "Cc1cccc(C(=O)NCC(c2cccs2)S(=O)(=O)c2cccs2)c1", "note": "(stereo not given)", "survival": "81%"}
{"smiles": "O=C(Nc1ccccc1F)c1nc(SCc2ccccc2F)ncc1Cl", "survival": "73%"}
{"smiles": "COc1ccc(-c2noc(-c3ccc(N4CCN(c5ccc(OC)cc5)CC4)c([N+](=O)[O-])c3)n2)cc1", "survival": "47%"}
{"smiles": "Cc1ccc(CSc2nc3cc(C(=O)NC4CCCC4)ccc3c(=O)n2Cc2ccccc2)cc1", "survival": "57%"}
{"smiles": "COc1ccc(N2CCN(C(=O)C(C)n3c(=O)cc(C(F)(F)F)c4c(C)nn(C)c43)CC2)cc1", "note": "(stereo not given)", "survival": "97%"}
{"smiles": "Cc1nonc1OCCn1nnc(N)n1", "survival": "95%"}
{"smiles": "COc1ccc(NC(=O)CCNS(=O)(=O)c2ccc3c(c2)CCCC(=O)N3)cc1", "survival": "101%"}
{"smiles": "COc1cc(-c2nc(SCC(=O)Nc3ccc(C)cc3)c(-c3ccc(F)cc3)[nH]2)cc(OC)c1OC", "survival": "91%"}
{"smiles": "Clc1ccc(CCNc2nc3ccccc3c3nc(-c4ccccc4)nn23)cc1", "survival": "29% (active)"}
{"smiles": "Cc1ccc(C(=O)CCC(=O)Nc2ccc(C)cc2C)cc1", "survival": "115%"}
{"smiles": "CCOc1ccc(N(Cc2ccccc2)C(=O)c2nc(SCC)ncc2Cl)cc1", "survival": "106%"}
{"smiles": "CC(NC(=O)C1CCN(C(=O)N2CCOc3ccc(Cl)cc32)CC1)c1ccccc1", "note": "(stereo not given)", "survival": "50%"}
{"smiles": "CCOc1ccc(NC(=O)c2c(NC(=O)c3ccco3)sc3c2CCC(C(C)(C)C)C3)cc1", "note": "(stereo not given)", "survival": "68%"}
{"smiles": "COC(=O)c1c(NC(=O)c2nc(SCc3cccc(C)c3)ncc2Cl)sc2c1CCCC2", "survival": "113%"}
{"smiles": "CCc1ccc(C(=O)c2cn(CC(=O)Nc3ccc(C)c(C)c3)c3ccccc3c2=O)cc1", "survival": "108%"}
{"smiles": "Cc1ccc(-c2nc(CS(=O)(=O)CC(=O)NC(C)CCc3ccccc3)c(C)o2)cc1", "note": "(stereo not given)", "survival": "63%"}
{"smiles": "O=C(NCc1ccccc1Cl)c1ccc2nc(Cc3ccccc3)oc2c1", "survival": "60%"}
{"smiles": "Cc1cc2nn(-c3ccc(F)cc3)nc2cc1NC(=O)c1cccc2ccccc12", "survival": "68%"}
{"smiles": "COc1ccc2oc(-c3ccc(C)c(NC(=O)CSc4ccc(Cl)cc4)c3)nc2c1", "survival": "51% (active)"}
{"smiles": "CCOC(=O)CC(NC(=O)Cn1nnc(-c2ccc(C(F)(F)F)cc2)n1)c1ccccc1Cl", "note": "(stereo not given)", "survival": "73%"}
{"smiles": "CC(C)c1nn2c(=O)cc(COC(=O)CNC(=O)c3ccccc3Cl)nc2s1", "survival": "125%"}
{"smiles": "CCc1ccc(Oc2c(C(F)(F)F)oc3c(CN4CCCC(C)C4)c(O)ccc3c2=O)cc1", "note": "(stereo not given)", "survival": "77%"}
{"smiles": "COc1ccccc1CNC(=O)c1ccc2c(c1)sc1nc(-c3ccc(F)cc3)cn12", "survival": "63%"}
{"smiles": "CCc1cccc(NC(=O)Cc2nc(-c3ccc(OC)cc3)no2)c1", "survival": "77%"}
{"smiles": "CCN(C(=O)Cn1c(=O)n(-c2ccccc2)c(=O)c2ccc(C(=O)NCc3ccc4c(c3)OCO4)cc21)c1cccc(C)c1", "survival": "84%"}
{"smiles": "Cc1ccc(C)c(NC(=O)c2nc(S(=O)(=O)Cc3ccc(F)cc3)ncc2Cl)c1", "survival": "99%"}
{"smiles": "CCC(Sc1nc2nccnc2c(=O)n1Cc1ccc(F)cc1)C(=O)NC1CCCCC1", "note": "(stereo not given)", "survival": "42% (active)"}
{"smiles": "O=C(CSc1nc2ccccc2n1Cc1cccc(F)c1)N1CCN(c2ccc(F)cc2)CC1", "survival": "64%"}
{"smiles": "Cc1ccc(NC(=O)Nc2nc3c(s2)CCCCCC3)cc1C", "survival": "69%"}
{"smiles": "CC(C)(C)C1CCc2c(sc(NC(=O)c3ccc(Cl)cc3)c2C(=O)NCc2ccco2)C1", "note": "(stereo not given)", "survival": "86%"}
{"smiles": "O=C(CSc1nnnn1Cc1ccccc1)NCCc1ccccc1", "survival": "89%"}
{"smiles": "COc1ccccc1CNC(=O)C1CCN(S(=O)(=O)c2cn(C)cn2)CC1", "survival": "0% (active)"}
{"smiles": "Cc1cccc(OCCCSc2nc(-c3ccc(C(C)(C)C)cc3)nc3cc(=O)[nH]n23)c1C", "survival": "102%"}
{"smiles": "CCCCC(CC)Cn1c(Oc2ccccc2)nc2c1c(=O)n(C)c(=O)n2C", "note": "(stereo not given)", "survival": "-15% (active)"}
{"smiles": "COCCCNC(=O)c1cc2c(=O)oc3ccc(C)cc3c2s1", "survival": "68%"}
{"smiles": "O=C1c2[nH]nc(-c3ccc(Br)cc3)c2C(c2cccc(O)c2)N1c1ccc(Cl)cc1", "note": "(stereo not given)", "survival": "-10% (active)"}
{"smiles": "CCc1ccc(NC(=O)Cc2c(C(=O)O)c(C)cn2C)cc1", "survival": "87%"}
{"smiles": "Cc1ccccc1-c1nc(SCC(=O)NCc2ccco2)c2c(=O)n(C)c(=O)n(C)c2n1", "survival": "71%"}
{"smiles": "Cc1cc(C)c(OCC(=O)N(Cc2ccc(N(C)C)cc2)Cc2ccco2)c(C)c1", "survival": "49%"}
{"smiles": "CCc1ccc(CN(Cc2ccco2)C(=O)COc2ccc(Cl)cc2C)cc1", "survival": "55%"}
{"smiles": "COC(=O)c1ccc(-n2c(CCC(=O)O)ccc2-c2ccc(C)cc2)cc1", "survival": "49%"}
{"smiles": "COc1ccc(C2=NS(=O)(=O)N(C)C(C(=O)Nc3ccc(OC(F)(F)F)cc3)=C2)cc1", "survival": "48% (active)"}
{"smiles": "CCOc1ccccc1NC(=O)Cn1c(=O)n(Cc2ccccc2)c(=O)c2c(C)c(C)sc21", "survival": "66%"}
{"smiles": "COc1cc2ccccc2cc1C(=O)Nc1cccc(-c2nc3cc(C)c(C)cc3o2)c1C", "survival": "45% (active)"}
{"smiles": "CCc1ccc(-c2nc(CN3CCC(C(=O)NCCc4ccc(Cl)cc4)CC3)c(C)o2)cc1", "survival": "77%"}
{"smiles": "Cn1c(=O)[nH]c(=O)c2[nH]c(NCCO)nc21", "survival": "80%"}
{"smiles": "CNc1oc(/C=C/c2cc(OC)c(OC)c(OC)c2)nc1C#N", "survival": "69%"}
{"smiles": "CCOc1ccc(NS(=O)(=O)c2ccc3c(c2)CCCN3C(=O)C2CCC2)cc1", "survival": "67%"}
{"smiles": "Cc1cc(C)cc(NC(=O)c2cc3c(=O)n(Cc4ccco4)ccc3nc2C)c1", "survival": "73%"}
{"smiles": "O=C(O)CCC(=O)N1CCN(Cc2ccc3c(c2)OCO3)CC1", "survival": "75%"}
{"smiles": "Cc1ccc2nc3c(cc(C#N)c(=O)n3-c3nnc(SCc4ccc(F)cc4)s3)c(=O)n2c1", "survival": "72%"}
{"smiles": "CCOC(=O)c1cc2sccc2n1CC(=O)NC1CCC(C)CC1", "note": "(stereo not given)", "survival": "95%"}
{"smiles": "O=C(Cn1c(=O)oc2cc(S(=O)(=O)N3CCCC3)ccc21)NCc1ccc(F)cc1", "survival": "114%"}
{"smiles": "Cc1cccc(NC(=O)C2CCN(S(=O)(=O)c3cccc4nsnc34)CC2)c1C", "survival": "88%"}
{"smiles": "COc1ccc(NC(=O)c2c(NC(=O)COc3ccccc3)sc3c2CCC(C)C3)cc1", "note": "(stereo not given)", "survival": "120%"}
{"smiles": "CC(C)(Oc1ccc(Cl)cc1)C(=O)Nc1ccc(-c2nc3ncccc3o2)cc1", "survival": "52%"}
{"smiles": "CSc1ncc(C(=O)Nc2ccc(F)cc2F)c(-c2ccccc2)n1", "survival": "71%"}
{"smiles": "CCc1ccccc1NC(=O)CC1Sc2ccc(C(F)(F)F)cc2NC1=O", "note": "(stereo not given)", "survival": "82%"}
{"smiles": "CCC(Sc1nncn2c1cc1occc12)C(=O)Nc1ccc(C)c(Cl)c1", "note": "(stereo not given)", "survival": "36% (active)"}
{"smiles": "CCOC(=O)c1ccccc1NC(=O)CCc1c(C)nc2ncnn2c1C", "survival": "87%"}
{"smiles": "CN(CCCN1C(=O)c2ccccc2C1=O)CCCN1C(=O)c2ccccc2C1=O", "survival": "93%"}
{"smiles": "O=C1COc2ccc(-c3cc(-c4ccc(F)cc4)c4c(n3)-c3cc(Cl)ccc3OC4)cc2N1", "survival": "88%"}
